# Compound activity deposited in PubChem by National Center for Advancing Translational Sciences (NCATS).
# Compounds with a hit are over-represented: about 11% of the library has one in this group of screens.
# HPGD inh: blocks human HPGD enzyme activity | P15428 | purified HPGD, NADH fluorescence kinetic, PGE2 substrate | Potency, µM, for inactives: at the highest dose activity change, negative = inhibition, usual class: inhibitors | actives 4.3% (n = 150,000) | AID 894; note: potency is the fitted concentration of half-maximal effect
# Target sequence (P15428 whole entry, looked up): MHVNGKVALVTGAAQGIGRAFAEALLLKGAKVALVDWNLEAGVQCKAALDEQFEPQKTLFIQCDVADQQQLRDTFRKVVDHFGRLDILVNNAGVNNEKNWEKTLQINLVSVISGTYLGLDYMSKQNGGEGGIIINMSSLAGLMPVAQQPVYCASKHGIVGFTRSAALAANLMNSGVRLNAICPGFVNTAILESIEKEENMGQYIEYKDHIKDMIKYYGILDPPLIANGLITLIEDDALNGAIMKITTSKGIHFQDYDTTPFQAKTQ
#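 NADH formation kinetics: reaction with 30 uM PGE2 and 1 mM NAD+ (final), 20 nM enzyme, Tris-HCl pH 8 with Tween 20, after 15 min compound preincubation at room temperature. Fluorescence change, last versus first of five reads.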
# IMPase cell inh: IMPase inhibition in cells; P97697; CHO-M1 cells, IP1 accumulation, HTRF TR-FRET ratio; inhibition (IP1 accumulation), % at 46.1 µM; 120,000 tested, under 10 active; AID 901; active = well fitted curve in the direction sought with a large enough effect in the signal ratio, not every such curve was filed as active; inconclusive = small, poorly fitted or top-dose-only effect, or a change in a side signal; inactive = no such curve, though single readings can be large or run the other way; the % refers to the signal ratio;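 note: cells stimulated with carbachol in lithium chloride buffer; plate controls were DMSO basal wells for no effect and reference inhibitor wells for full effect; higher means more IMPase inhibition seen as more IP1 and lower FRET ratio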
# Target sequence (P97697 whole entry, looked up): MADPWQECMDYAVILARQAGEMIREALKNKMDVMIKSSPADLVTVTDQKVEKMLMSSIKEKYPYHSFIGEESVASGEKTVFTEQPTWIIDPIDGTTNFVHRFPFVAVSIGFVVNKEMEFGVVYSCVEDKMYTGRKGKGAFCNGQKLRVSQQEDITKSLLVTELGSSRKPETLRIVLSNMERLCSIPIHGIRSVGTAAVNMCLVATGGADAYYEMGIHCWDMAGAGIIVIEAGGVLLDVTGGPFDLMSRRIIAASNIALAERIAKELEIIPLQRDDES
#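 Carbachol-driven Gq signalling in CHO-M1 cells (2000/well) generates IP1. Compounds that block IMPase raise IP1 and so reduce the FRET signal from Eu-anti-IP1 and d2-IP1 after a 10 min room-temperature lysis.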
# ALDH1A1 inh: ALDH1A1 (human) enzyme inhibition. actives 7.3% (n = 220,000). Purified ALDH1A1, NADH fluorescence, propionaldehyde substrate. Potency, µM (titrated, usually from 75.3 µM), without a hit: at the highest dose activity, negative = inhibition, hits mostly inhibitors;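 note: potency is the fitted concentration of half-maximal effect; plate controls were no enzyme wells and a reference inhibitor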
# PNC assembly inh: perinucleolar compartment assembly inhibition; PC3M PTB-GFP, PNC prevalence imaging, 16 h; active compounds read low; actives 3.1% (n = 140,000); activity change (PNC), negative = inhibition, % at 10 µM; AID 2417;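 active = readout at or below -70, meaning at least 70% loss of cells showing the perinucleolar compartment, a nuclear body marking cancer cells; inconclusive = readout between -30 and a set limit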;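 note: plate controls were DMSO wells for no effect and camptothecin positive control wells for full effect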
#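 Compounds are pinned in duplicate onto adhered PC3M cells stably expressing GFP-tagged PTB and incubated 16 h at 37 C. Cells are then fixed, nuclei stained with Hoechst, and PNC-positive cells counted.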
# IMPase Li cell: membrane-permeable IMPase blocker, potentiated with lithium. Potency, µM (highest dose often 59.4 µM), without a hit: at the highest dose activity, negative = IMPase inhibition, actives largely listed as inhibitors. actives 0.35% (n = 210,000). CHO-M1 cells, IP1 TR-FRET (IP-One), carbachol + lithium; active = well fitted inhibition curve with a large enough effect; inconclusive = small, poorly fitted or top-dose-only effect; inactive = no such curve, though single readings can be large or run the other way;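 note: IP1 builds up when IMPase is blocked and the TR-FRET signal falls; potency is the fitted concentration of half-maximal effect; plate controls were basal vehicle for no effect and high inhibitor control for full effect; nearly all actives have a fitted effect of over 50% in size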
#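 CHO-M1, 2000 cells/well, 16–30 h culture; cpd + low Li+, 30 min 37C; lysis with d2-IP1/Eu-anti-IP1 Ab, 10 min RT; TR-FRET 665/620 ratio and 620 channel; AC50 via Hill.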
# The depositor's hits bear a star; ? = inconclusive; nt = no result given; [ ] = dose if it differs, or a comment. Unless noted, calls come from the whole dose curve; as a rule, active = well fitted inhibition curve with a large enough effect (not every such curve was filed as active); inconclusive = small, poorly fitted or top-dose-only effect, or another doubt; inactive = no such curve, though single readings can be large or run the other way. Unless noted, % is set by controls: 0 for no effect and ±100 for the full control effect.
SMILES,HPGD inh,IMPase cell inh,ALDH1A1 inh,PNC assembly inh,IMPase Li cell
Clc1nnc(NN=C2CCCC2)c2ccccc12,-14%,nt,2.8µM*,31,2%
Cc1cccc(N(CC(=O)NC(C)c2ccccc2)S(=O)(=O)c2ccccc2)c1C (configuration not stated),nt,-1,nt,nt,nt
CC(C)(C)C1=CC=C(C(C)(C)C)C(=O)C1=O,nt,nt,1.6µM*,nt,nt
Nc1nc(NCCCN2CCOCC2)nc(NCc2ccccc2)c1[N+](=O)[O-],nt,nt,5%,nt,nt
CNc1nc(-c2ccc(OC)cc2)c(-c2ccc(OC)cc2)s1,nt,nt,?,nt,19%
CC1Cc2cc(-c3csc(NC(=O)Cc4cccs4)n3)ccc2N1S(C)(=O)=O (configuration not stated),-13%,9,?,-125*,19%
Nn1c(Cc2cccc3ccccc23)nnc1SCCOc1ccc(F)cc1,?,nt,9%,-23,-3%
CCC(C)NC(=O)COc1ccc(S(=O)(=O)N2CCOCC2)cc1 (configuration not stated),-7%,2,5µM*,10,5%[38.3 µM]
Cc1cc(C)c2c(N)c(C(=O)N3CCCCCC3)sc2n1,1.6µM*,-9,?,20,21%[38.3 µM]
[O-][N+](CCO)(CCO)c1ncnc2nc[nH]c12,-11%,nt,4%[13.5 µM],nt,-2%
COC(=O)CSc1nnc(CNC(=O)c2ccco2)n1-c1ccc(F)cc1,nt,?,-15%,?,nt
COc1cccc(OC)c1OCCCOc1ccc(C)cc1Br,22µM*,nt,2%,80,3%
C=CCSC1=N/C(=C\c2sccc2C)C(=O)S1,-12%,2,2%,-5,0%[38.3 µM]
CCC(C(=O)Nc1ccsc1C(=O)OC)c1ccccc1 (configuration not stated),nt,nt,11µM*,nt,14%
COc1ccc(NC(=O)c2sc(=S)[nH]c2N)cc1,28µM*,20,10µM*,14,47%[38.3 µM]
O=C(Cc1ccc(Cl)cc1Cl)Nc1cccc(S(=O)(=O)Nc2ccccc2F)c1,3.5µM*,nt,3.5µM*,28,13%
O=C(CSc1nc2[nH]ncc2c(=O)n1-c1ccccc1)NCCc1ccccc1,nt,nt,?,nt,0%
Cc1ccc(NC(=O)c2ccc(N3CCOCC3)c([N+](=O)[O-])c2)cc1S(=O)(=O)N1CCOCC1,-4%,6,?,-4,7%
COc1cc(NCCCC(C)N)c2ncccc2c1 (configuration not stated),-17%,15,22µM*,-20,28%[38.3 µM]
Nc1c(-c2ccccc2)cnn1-c1cccc(C(F)(F)F)c1,10µM*,-14[1.84 µM],-7%,?,6%[38.3 µM]
Cc1cc(C(=O)N/N=C/c2cccnc2)cs1,-5%,nt,3%,-114*,5%
CC(C)(C)c1cc(C(=O)NNc2cc(C(F)(F)F)ccc2Cl)n(Cc2ccccc2)n1,nt,nt,-14%,nt,nt
CCCC[C@@H]1C[C@H]1C(NC(=O)c1cccs1)c1ccccc1C(F)(F)F (some centres not stated),?,nt,-10%,nt,-2%
Cc1cccc(N2CCN(C(=O)Cn3sc4nc(C)cc(C)c4c3=O)CC2C)c1 (configuration not stated),3.2µM*,2,3.5µM*,17,20%[38.3 µM]
COC(=O)CCCC(=O)N1CCCC(C(=O)c2ccc(OC)cc2C)C1 (configuration not stated),nt,nt,2.5µM*,nt,13%
CC(=O)Nc1ccc(NC(=O)c2ccc(C3SCC(=O)N3CCc3ccccc3)cc2)cc1 (configuration not stated),-17%,nt,25µM*,-26,7%
CCOC(=O)N1CCC(N2C(=O)c3ccccc3C2Nc2ccc(S(=O)(=O)N3CCOCC3)cc2)CC1 (configuration not stated),nt,nt,?,nt,5%
O=C(Nc1ccc(Cc2ccncc2)cc1)C1CC1,-25%,8,0%,?,21%[38.3 µM]
CC(C)(C)n1nnnc1C(c1ccc(Cl)cc1)N1CCCc2ccccc21 (configuration not stated),-10%,6,0%,-88*,-1%
O=C(O)[C@H](C1NCCS1)N1Cc2ccccc2C1 (some centres not stated),-2%,nt,3%[13.5 µM],nt,-7%
